Molecules are shown by their SMILES. Inconclusive results are not listed. A call without a number means that no potency is given here. Activity calls are given as the source filed them. Calls come from the whole dose curve; as a rule, active = well fitted cell-killing curve with a large enough effect in the repeat runs; inconclusive = weak or mixed curves, or effect the other way; inactive = no such curve, though single readings can be large or run the other way.

In PubChem BioAssay (Tox21) one finds Potency data, which are given here for 40 molecules.
Potency is the fitted concentration of half-maximal effect.

The test can be described thus: qHTS assay for identifying genotoxic compounds that show differential cytotoxicity against isogenic chicken DT40 cell lines with known DNA damage response pathways - Rev3 mutant cell line (AID 743014). Note: nearly all actives have a fitted effect of over 55% in size. The following applies: chicken DT40 Rev3-/- viability, CellTiter-Glo, 40 h; series mostly up to 68.4 µM. The source says: National Center for Advancing Translational Sciences [NCATS]
NIH Chemical Genomics Center [NCGC]
U.S. Environmental Protection Agency [EPA]
National Institutes of Environmental Health Sciences [NIEHS]
National Toxicology Program [NTP]
U.S. Food and Drug Administration [FDA]
DNA repair pathways play a critical role in cellular homeostasis by repairing DNA damage induced by endogenous processes and xenobiotics. Isogenic chicken DT40 cell lines deficient in different DNA repair pathways can be used to identify genotoxic compounds and aid in characterizing the nature of the DNA damage induced. Two DNA repair-deficient cell lines with disrupted genes, Rad54/Ku70 or Rev3, were used to screen the Tox21 10K compound library. Possible genotoxicity was based on the presence of a significant increase in cytotoxicity in one or more of the DNA repair-deficient cell lines compared to that observed in the parental DNA repair-proficient cell line. CellTiter Glo viability assay (Promega, Madison, WI) was used to measure cell viability in these cells after compound treatment. This assay includes the data from the Rev3 mutant cell line.
Tox21 Assay Protocol Summary:
300 DT40 mutant cells in 5 uL/well were dispensed into white, solid-bottom 1536-well plates using a Multidrop Combi (ThermoFisher Scientific, Waltham, MA) dispenser. After the assay plates were incubated at 37 C/5% CO2 for approximately 0.5 hour, 23 nL of compounds dissolved in DMSO, positive controls or DMSO only was transferred into the assay plate by a pintool work station (Kalypsys, San Diego, CA). The assay plates were incubated at 37 C/5% CO2 for 40 hours. After 5 uL per well of CellTiter-Glo reagent was added into each well of the assay plates, the plates were incubated for 30 min at room temperature and the luminescence intensity of the plates was measured using a ViewLux (PerkinElmer, Shelton, CT) plate reader.
On the technique in general: qHTS replaces the single test concentration by a dilution series.
Take `O=c1[nH]c2ccc(Cl)cc2o1`: the Potency result was “inactive”.
In the case of `Oc1cccc(O)c1O` it was 48.1 µM (active); in that of `CC(C)Nc1cccnc1N1CCN(C(=O)c2cc3cc(NS(C)(=O)=O)ccc3[nH]2)CC1`, “inactive”; in that of `CCCCCCCCCI`, “inactive”.
For `CCC(=O)OC`, the Potency entry is “inactive”.
In the case of `CCN(CC)CCNC(=O)COc1ccc(OC)cc1` it was “inactive”; in that of `CN(C)CCN1C(=O)c2ccccc2N(C)c2ccccc21`, “inactive”; in that of `CC(C)=CC(=O)C=C(C)C`, “inactive”.
In the case of `C=C1c2cccc(O)c2C(O)=C2C(=O)[C@]3(O)C(O)=C(C(N)=O)C(=O)[C@@H](N(C)C)[C@@H]3[C@@H](O)[C@H]12`, the Potency result was “inactive”.
Then `CO/N=C(/C(=O)N[C@@H]1C(=O)N2C(C(=O)O)=C(COC(N)=O)CS[C@H]12)c1ccco1`, with “inactive”; and `CCCCOc1ccc(OCCCN2CCOCC2)cc1`, with 1.01 µM (active).
Regarding `CCC(=O)C1CC(C(C)C)CC=C1C` (stereo not given), the Potency result was “inactive”.
As to `C[C@@H]1CN(CCCn2c3ccccc3c3ccccc32)C[C@H](C)N1`, the Potency was 7.5 µM (active).
In the case of `Cc1ccc2c(Br)cc(Br)c(O)c2n1` it was 9.44 µM (active).
In the case of `c1cc(N(CC2CO2)CC2CO2)ccc1Cc1ccc(N(CC2CO2)CC2CO2)cc1` (stereo not given) it was 0.0611 µM (active).
Regarding `O=C(O)C[C@H](NC(=O)OCc1ccccc1)C(=O)O`, the Potency result is “inactive”.
In the case of `CCCCC(CC)CN` (stereo not given) it was 62.3 µM (active).
In the case of `C=CC(=O)[O-].C=CC(=O)[O-].[Zn+2]` it was “inactive”; in that of `CN1C(=O)c2ccccc2C1=O`, 68.6 µM (active); in that of `CC(C)C[C@H](NC(=O)[C@H](CCc1ccccc1)NC(=O)CN1CCOCC1)C(=O)N[C@@H](Cc1ccccc1)C(=O)N[C@@H](CC(C)C)C(=O)[C@@]1(C)CO1`, 0.0168 µM (active).
Take `COc1cc(Nc2c(C#N)cnc3cc(OCCCN4CCN(C)CC4)c(OC)cc23)c(Cl)cc1Cl`: the Potency is 2.98 µM (active).
Regarding `O=[N+]([O-])c1ccc(Nc2ccc(Nc3ccccc3)c(S(=O)(=O)O)c2)c([N+](=O)[O-])c1`, the Potency result is “inactive”.
On to `C[C@@H](CN(C)C)CN1c2ccccc2Sc2ccccc21`, for which the Potency was 11.4 µM (active).
Then `Cc1ccccc1N=C(N)Nc1ccccc1C`, with 30.1 µM (active); and `Cc1ccc(CO)cc1`, with “inactive”; and `NNC(=O)CP(=O)(c1ccccc1)c1ccccc1`, with “inactive”.
On to `CC[C@]1(O)C[C@H]2CN(CCc3c([nH]c4ccccc34)[C@@](C(=O)OC)(c3cc4c(cc3OC)N(C=O)[C@H]3[C@@](O)(C(=O)OC)[C@H](OC(C)=O)[C@]5(CC)C=CCN6CC[C@]43[C@@H]65)C2)C1`, for which the Potency is 0.0053 µM (active).
Consider `CCC(C)COC(=O)CC(C)C` (stereo not given), for which the Potency was 61.1 µM (active).
Then `O=c1c(O)c(-c2ccc(O)cc2)oc2cc(O)cc(O)c12`, with 11.6 µM (active).
As to `FC(F)(F)c1ccccc1Cl`, the Potency entry was “inactive”.
Then `C1COC1`, with “inactive”; and `O=c1[nH]ncc2ccccc12`, with “inactive”; and `O=[N+]([O-])c1ccc(O/N=C/c2cc(Br)c(O)c(Br)c2)c([N+](=O)[O-])c1`, with “inactive”.
`C=C(C)C(=O)OCCCCCCCCCCCCC`: the Potency entry was “inactive”.
As to `O=C(O)CCc1nc(-c2ccccc2)c(-c2ccccc2)o1`, the Potency result is “inactive”.
Then `C=C1C[C@@]23CC[C@H]4[C@@](C)(CCC[C@@]4(C)C(=O)O[C@@H]4O[C@H](CO)[C@@H](O)[C@H](O)[C@H]4O)[C@@H]2CC[C@]1(O[C@@H]1O[C@H](CO)[C@@H](O)[C@H](O[C@@H]2O[C@H](CO)[C@@H](O)[C@H](O)[C@H]2O)[C@H]1O[C@@H]1O[C@H](CO)[C@@H](O)[C@H](O)[C@H]1O)C3`, with “inactive”.
Then `CCOC(C)=O`, with “inactive”; and `O=C1Cc2ccccc2N1c1c(Cl)cccc1Cl`, with 34.4 µM (active).
With `CCCCC(CC)COP(=O)(O)O` (stereo not given), the Potency result is “inactive”.
For `CCCCCCCCN`, the Potency result was “inactive”.
